Rab9 promoter act – activators of Rab9 promoter | Huh7 Rab9 promoter-luciferase reporter, luminescence, 24 h | Potency, µM (doses to about 9.22 µM), without a hit: at the top dose activation, negative = inhibition, actives largely listed as activators | actives 2.8% (n = 320,000); note: % of control where 0% means no effect; nearly all actives have a fitted effect of over 60% in size
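Huh7 cells stably carrying a Rab9 promoter-luciferase reporter, 1500 cells per well in OP-MEM I with 10% FBS, treated with compound 24 hours at 37C. Luciferase activity read by luminescence after 10 minutes with Amplite reagent.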
Luc counter – blocks Kinase-Glo luciferase, a counter-screen artifact; Q27757; Kinase-Glo luciferase, ATP luminescence, 8 min; Potency, µM (series often up to 38.3 µM), inactives show at the top dose activity change, negative = inhibition, hits mostly inhibitors; actives 0.28% (n = 200,000); AID 1379; note: % is set by controls: 0 for no effect and ±100 for the full control effect; nearly all actives have a fitted effect of over 60% in size
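Luminescence was the read-out, taken after 8-minute incubation at ambient temperature. Luciferase turned over luciferin with 10 uM ATP in imidazole pH 7.2 buffer containing KCl, MgCl2, Tween 20 and BSA.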
NPC1 promoter act – activates the NPC1 promoter; Potency, µM (series often up to 9.22 µM), without a hit: top-dose activation, most hits filed as activators; AID 485313; Huh7 NPC1 promoter luciferase reporter, 24 h; actives 2.4% (n = 320,000); note: % of control where 0% means no effect; nearly all actives have a fitted effect of over 60% in size
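Cells: Huh7 expressing luciferase under the NPC1 promoter, 1500/well. Seeded 2 h, compound added, incubated 24 h at 37 °C. Luciferase reagent, 10 min ambient, then luminescence.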
FLuc counter – inhibits or activates purified firefly luciferase, miR-21 counter-screen; P08659; purified FLuc, Km substrates, luminescence inhibition; Potency, µM (doses to about 57.5 µM), without a hit: at the top dose activity change, negative = inhibition, hits mostly inhibitors; actives 6.9% (n = 360,000); AID 588342;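 note: plate controls were vehicle for no effect and reference inhibitor for full effect; nearly all actives have a fitted effect of over 55% in size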
Target sequence (P08659 whole entry, looked up): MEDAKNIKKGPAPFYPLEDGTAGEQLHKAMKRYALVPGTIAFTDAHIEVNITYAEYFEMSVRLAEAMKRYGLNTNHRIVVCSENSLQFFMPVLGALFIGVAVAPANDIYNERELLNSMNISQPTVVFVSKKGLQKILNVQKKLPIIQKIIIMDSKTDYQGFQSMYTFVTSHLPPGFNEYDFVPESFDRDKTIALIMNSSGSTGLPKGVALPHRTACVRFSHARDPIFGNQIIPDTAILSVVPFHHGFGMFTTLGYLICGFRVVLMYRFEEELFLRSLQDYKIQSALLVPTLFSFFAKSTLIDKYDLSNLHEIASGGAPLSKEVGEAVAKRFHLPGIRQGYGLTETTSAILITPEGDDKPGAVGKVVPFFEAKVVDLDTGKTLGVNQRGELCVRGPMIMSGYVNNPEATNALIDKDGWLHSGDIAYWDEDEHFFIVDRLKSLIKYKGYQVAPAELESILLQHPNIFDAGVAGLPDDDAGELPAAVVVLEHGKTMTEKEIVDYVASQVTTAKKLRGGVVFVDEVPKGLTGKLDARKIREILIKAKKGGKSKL
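Purified P. pyralis luciferase (10nM final) with 10uM D-luciferin and 10uM ATP (Km levels) in 50mM Tris acetate pH 7.5, 10mM Mg acetate, 0.01% Tween-20, 0.05% BSA; qHTS 6-point titration, ~60 µM downward; luminescence read.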
SMN2 splice enh – increases expression of the SMN2 splice variant. HEK293 SMN2-luciferase splicing reporter, luminescence, 30-36 h. AID 1458. Potency, µM (titrated, usually from 46.1 µM), for the others: at the top dose activity change, positive = activation, actives largely listed as activators. actives 2.8% (n = 210,000); note: % of control where 0% means no effect; nearly all actives have a fitted effect of over 55% in size
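HEK293 cells carry an SMN2 […]–luciferase reporter in which exon 7 inclusion puts luciferase in frame. Cells were plated 10-12 h before compound addition, then incubated 30-36 h at 37C. ONE-Glo luminescence was read; sodium butyrate at 4.5 mM final served as control.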
ELG1 genotox – inducers of genotoxicity in HEK293T ELG1-luciferase cells; HEK293T ELG1-luciferase reporter, luminescence, 16 h; Potency, µM (highest dose often 46 µM), for the others: top-dose activity change, positive = activation, hits mostly activators; actives 1.3% (n = 330,000); note: % of control where 0% means no effect; nearly all actives have a fitted effect of over 60% in size
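ELG1-luciferase HEK293T cells, 2,000/well; compound pinned in; 16 hr, 37 °C, 5% CO2; ONE-Glo, 30 min RT; luminescence on CCD imager.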
An asterisk follows results filed as active; ? = inconclusive; . = no result shown; [ ] = remark or other dose. Compounds with a hit are over-represented: about 7.3% of the library has one in this group of screens. Calls come from the whole dose curve; as a rule, active = well fitted curve in the direction sought with a large enough effect; inconclusive = small, poorly fitted or top-dose-only effect, or another doubt; inactive = no such curve, though single readings can be large; an effect the other way counts as inactive or inconclusive. Potency is the fitted concentration of half-maximal effect.

SMILES	Rab9 promoter act	Luc counter	NPC1 promoter act	FLuc counter	SMN2 splice enh	ELG1 genotox
COc1ccc(N2C(=O)c3ccccc3NC2c2ccc(OC)c(Cn3cc([N+](=O)[O-])cn3)c2)cc1 (stereo unspecified)	?	.	2.8µM*	-4%	.	6%
O=C(Nc1ccc2c(c1)OCO2)c1ccc2nc[nH]c2c1	3.5µM*	-7%	?	21µM*	?	16µM*
CCC(C)(C)C1CCc2c(sc(NC(=O)c3cccs3)c2C(N)=O)C1 (stereo unspecified)	22%	0%	11%	?	-13%	17%
Cc1ccc(-c2ccc(SCC(=O)c3ccccc3)nn2)cc1	?	-3%	?	15µM*	6.3µM*	?
CC(CCc1ccccc1)NC(=O)COC(=O)c1cc(NS(=O)(=O)c2ccc(Cl)c([N+](=O)[O-])c2)ccc1O (stereo unspecified)	0%	-1%	-2%	0%	13%	5%
O=c1[nH]c(SCc2ccccc2)nc2ccsc12	8%	-2%	6%	17µM*	?	16%
COc1ccc(OC)c(NC(=O)C2CCN(S(=O)(=O)c3cccs3)CC2)c1	1%	-4%	-2%	2%	-4%	1%
CCC(=O)Nc1ccc(NC(=S)NC(=O)Cc2ccccc2)cc1	-9%	1%	-5%	4%	-4%	2%
COC(=O)N/N=C(\C)c1ccc(Br)cc1	25%	14%	3%	?	-34%	10%
COc1ccc2nc(SCc3nc(N)nc(Nc4ccccc4)n3)[nH]c2c1	14%	3%	-6%	13µM*	-13%	-1%
COc1cccc(N=Nc2c(C)[nH]n(-c3ccccc3)c2=O)c1	?	.	?	11µM*	.	?
COc1cc(/C=C2/SC(=S)N(CC(=O)O)C2=O)ccc1OC(=O)c1cccs1	3%	.	0%	4.8µM*	.	0%
COc1ccc(-c2cc(C(=O)NCCc3ccc(S(N)(=O)=O)cc3)c3ccccc3n2)cc1	26%	-15%	4%	7.6µM*	-12%	-16%
COC(=O)c1c(C)oc2ccc(N(C(=O)c3ccncc3)S(=O)(=O)c3ccc4ccccc4c3)cc12	-4%	2%	2%	6%	-68%	2%
COc1cc2c(cc1NC(=O)C(C)Sc1cccc[n+]1[O-])oc1ccccc12 (stereo unspecified)	?	2%	?	?	10µM*	14%
O=C(N/N=C/c1ccccn1)c1cc(C2CC2)nc2ccccc12	-3%	.	2%	-1%	.	2%
c1ccc2c(COn3nnc4ccccc43)cccc2c1	2.5µM*	3%	?	11µM*	.	8.9µM*
CN1CCN(S(=O)(=O)c2ccc(NC(=O)C3CCCCC3)cc2)CC1	.	2%	.	-1%	-22%	.
CN(C)S(=O)(=O)c1cccc(NC(=O)COC(=O)[C@H](Cc2ccccc2)NC(=O)c2ccco2)c1	.	.	.	.	.	-1%
CC1(C)CC=C(NNC(=O)c2cccnc2)C(=O)C1	-3%	0%	-1%	-4%	5%	1%
O=C(Nc1cccs1)Nc1cccnc1Cl	-39%	.	1%	?	.	-3%
CCCC1c2ccc(C)n2CCN1C(=O)Nc1ccccc1Cl (stereo unspecified)	26%	3%	20%	12µM*	?	14%
O=C(NCCCN1CCN(c2ccccc2F)CC1)c1ccc2nc(N3CCCCC3)sc2c1	.	.	.	?	5.6µM*	.
Cc1cc(N2CCCN(C)CC2)nc2cc(Cl)ccc12	-3%	-3%	0%	-9%	1%	1%
O=S(=O)(Nc1ccc(-c2cn3c(n2)SCC3)cc1)c1cccs1	-9%	7%	-1%	-17%	-25%	3%
SMILES	Rab9 promoter act	Luc counter	NPC1 promoter act	FLuc counter	SMN2 splice enh	ELG1 genotox
CCOc1ccc(C(=O)NCCc2ccccc2)cc1	0.32µM*	-11%	0.4µM*	1.1µM*	3.5µM*	0.58µM*
CC(=C\c1ccccc1)/C=C1/SC(=S)N(CCC(=O)O)C1=O	-4%[1.84 µM]	.	-2%	21µM*	.	4%
COC(=O)CN1C(=O)S/C(=C/c2cc(C)n(C)c2C)C1=O	3.5µM*	-2%	4µM*	9.5µM*	27%	?
COc1ccccc1C1c2ccc3ccccc3c2Oc2ncn(CCCO)c(=N)c21 (stereo unspecified)	-11%	.	-7%	0%	.	-3%
CC(=O)Nc1ccc(Nc2ccccc2)cc1	2%	.	2%	-21%	.	7%
CCCC(=O)Nc1ccc(NC(=O)c2ccccn2)cn1	2.8µM*	.	2.2µM*	13µM*	.	?
Cc1cc(NCCCn2ccnc2)n2nc(-c3ccc(Cl)cc3)cc2n1	21%	-2%	?	?	3%	13%
Cc1cc(NC(=O)C(C)Sc2nnc(NCc3ccco3)s2)no1 (stereo unspecified)	-6%	.	1%	2%	.	2%
COc1cccc(C(c2c(O)nc(SC)n(C)c2=O)c2c(O)nc(SC)n(C)c2=O)c1	8%	7%	2%	0%	6%	0%
Cc1ccc(C)c(OCC(=O)O/N=C(\N)c2cccnc2)c1	11%	.	-1%	-18%	.	4%
O=C(O)COc1ccccc1/C=N/NC(=O)c1cc2ccccc2cc1O	3%	.	-5%	7.6µM*	.	-1%
CCCc1cc(NCc2ccccn2)n2c(nc3ccccc32)c1C#N	-10%	-8%	-1%	11µM*	-19%	-10%
Cc1cc(C(=O)COc2ncnc3sccc23)c(C)n1C1CC1	?	0%	?	-13%	7%	?
Cc1ccn2cc(-c3cc4ccccc4oc3=O)nc2c1	0.28µM*	10µM*	0.32µM*	0.43µM*	.	0.46µM*
COc1ccccc1C(=O)Nc1ccc2c(c1)nc(CN1CCN(C(C)=O)CC1)n2C	-5%	0%	-4%	-10%	-15%	5%
c1csc(-c2ccc(N3CCOCC3)nn2)c1	0.5µM*	.	0.4µM*	2.4µM*	.	?
CCCSC1C(C)=C(C)C(=O)N1Cc1ccccc1 (stereo unspecified)	2%	.	-4%	8%	.	0%
CC(=O)Nc1ccc2c(c1)C(=O)c1ccccc1C2=O	0.71µM*	-6%	1.6µM*	4.8µM*	13µM*	?
COc1ccc(CCNC(=O)NC23CC4CC(CC(C4)C2)C3)cc1	20%	-2%	19%	?	-18%	9%
Cc1ccc2c(c1)c1nc3ccccc3nc1n2C	3%	.	2%	6.7µM*	.	?
O=C(O)c1cccc(-c2nnn(Cc3ccccc3Cl)n2)c1	0.4µM*	0%	0.45µM*	3µM*	1.6µM*	?
COc1ccc(-c2[nH]ncc2CN2CCCO2)c(F)c1	1%	3%	-6%	-3%	.	3%
CN(C(=O)c1ccc2c(Cl)c3c(nc2c1)CCC3)c1ccccc1F	.	.	.	?	-5%	.
CCC(=O)n1nc(-c2ccc(Cl)cc2)nc1NCc1ccccc1	?	0%	18%	-2%	11%	21µM*
O=C(Nc1ccc(O)cc1)c1ccc(C(=O)c2ccccc2)o1	20%	0%	?	7.6µM*	7%	9%
